Assay outcomes from PubChem BioAssay.
Most compounds without a hit are left out; they make up all but 9.4% or so of the library.
NPC1 promoter act – qHTS Assay for NPC1 Promoter Activators | AID 485313, 2010 | Huh7 NPC1 promoter luciferase reporter, 24 h | 320,000 tested, 2.4% active | Potency, µM (series often up to 9.22 µM), most hits filed as activators; further: nearly all actives have a fitted effect of over 60% in size
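NPC1 promoter–luciferase Huh7 cells; 24 h compound; luminescence.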
ELG1 genotox – qHTS screen for small molecules that induce genotoxicity in human embryonic kidney (HEK293T) cells expressing luciferase-tagged ELG1. HEK293T ELG1-luciferase reporter, luminescence, 16 h. Potency, µM (titrated, usually from 46 µM), hits mostly activators. 330,000 tested, 1.3% active. AID 504466, 2011; further: nearly all actives have a fitted effect of over 60% in size
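Genotoxicity was scored as increased ELG1-luciferase reporter signal, measured by ONE-Glo luminescence (30 min, room temperature). Compound or vehicle exposure of the HEK293T reporter cells lasted 16 hr at 37°C.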
SMN2 splice enh – qHTS Assay for Enhancers of SMN2 Splice Variant Expression; HEK293 SMN2-luciferase splicing reporter, luminescence, 30-36 h; Potency, µM (highest dose often 46.1 µM), usual class: activators; 210,000 tested, 2.8% active; AID 1458, 2008; further: nearly all actives have a fitted effect of over 55% in size
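HEK293 cells carry an SMN2 […]–luciferase reporter in which exon 7 inclusion puts luciferase in frame. Cells were plated 10-12 h before compound addition, then incubated 30-36 h at 37C. ONE-Glo luminescence was read; sodium butyrate at 4.5 mM final served as control.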
FLuc counter – qHTS profiling assay for firefly luciferase inhibitor/activator using purifed enzyme and Km concentrations of substrates (counterscreen for miR-21 project); AID 588342, 2011; 360,000 tested, 6.9% active; Potency, µM (highest dose often 57.5 µM), hits mostly inhibitors; Luciferin 4-monooxygenase (Photinus pyralis), P08659; purified FLuc, Km substrates, luminescence inhibition; further: nearly all actives have a fitted effect of over 55% in size
Target sequence (P08659 whole entry, looked up): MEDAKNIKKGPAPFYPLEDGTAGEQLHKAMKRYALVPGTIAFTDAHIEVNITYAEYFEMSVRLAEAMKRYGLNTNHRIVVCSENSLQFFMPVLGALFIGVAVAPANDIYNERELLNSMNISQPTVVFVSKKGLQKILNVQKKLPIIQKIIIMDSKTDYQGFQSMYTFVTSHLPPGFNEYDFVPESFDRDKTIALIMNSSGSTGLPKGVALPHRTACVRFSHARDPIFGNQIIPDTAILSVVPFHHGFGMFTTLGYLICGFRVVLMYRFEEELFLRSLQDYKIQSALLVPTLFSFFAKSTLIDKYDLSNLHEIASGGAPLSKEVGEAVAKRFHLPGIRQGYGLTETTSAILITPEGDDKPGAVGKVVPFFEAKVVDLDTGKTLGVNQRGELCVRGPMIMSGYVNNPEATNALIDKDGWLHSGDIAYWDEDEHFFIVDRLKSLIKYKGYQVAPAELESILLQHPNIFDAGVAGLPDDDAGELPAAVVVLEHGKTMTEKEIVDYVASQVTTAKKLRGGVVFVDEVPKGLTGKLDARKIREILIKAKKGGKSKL
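Purified P. pyralis luciferase (10nM final) with 10uM D-luciferin and 10uM ATP (Km levels) in 50mM Tris acetate pH 7.5, 10mM Mg acetate, 0.01% Tween-20, 0.05% BSA; qHTS 6-point titration, ~60 µM downward; luminescence read.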
ELG1 repair inh – qHTS screen for small molecules that inhibit ELG1-dependent DNA repair in human embryonic kidney (HEK293T) cells expressing luciferase-tagged ELG1. HEK293T ELG1-luciferase reporter, luminescence, 16 h; DNA damage induced by 5-fluorouridine. Potency, µM (top dose mostly 46.1 µM), usual class: inhibitors. 330,000 tested, 2.3% active; further: nearly all actives have a fitted effect of over 55% in size
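5-Fluorouridine DNA damage + compound/DMSO, 2,000 cells/well, 16 h, 37 °C/5% CO2. ONE-Glo, 30 min RT, luminescence. Readout = decrease in reporter signal.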
Rab9 promoter act – qHTS Assay for Rab9 Promoter Activators; Huh7 Rab9 promoter-luciferase reporter, luminescence, 24 h; Potency, µM (series often up to 9.22 µM), usual class: activators; 320,000 tested, 2.8% active; further: nearly all actives have a fitted effect of over 60% in size
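Promoter activation is measured as luciferase luminescence in Huh7 cells stably transfected with a Rab9 promoter–luciferase construct, following 24 h compound exposure at 37 °C and 10 min reagent incubation at ambient temperature.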
A number is an active result; - = inactive; ? = inconclusive; . = no result given; [ ] = dose if it differs, or a comment. The call rests on the fitted dose curve; in most records, active means well fitted curve in the direction sought with a large enough effect; inconclusive means small, poorly fitted or top-dose-only effect, or another doubt; inactive means no such curve, though single readings can be large; an effect the other way counts as inactive or inconclusive.

SMILES	NPC1 promoter act	ELG1 genotox	SMN2 splice enh	FLuc counter	ELG1 repair inh	Rab9 promoter act
O=C(NCCc1ccccc1)c1cnc2sc(N3CCCCCC3)nn2c1=O	.	.	.	-	.	.
Cc1ccc(-c2nc(C(=O)NCc3ccccc3Cl)c3n2CCCCC3)cc1	.	.	.	-	.	.
Cn1ncc(S(=O)(=O)Cc2ccccc2)c(Br)c1=O	-	.	.	.	.	-
O=C(O)c1ccc(N/N=C/c2ccc(-c3ccccc3Cl)o2)cc1	?	1.83µM	.	0.675µM	?	?
S=C(Nc1ccc(-c2nc3ccccc3[nH]2)cc1)Nc1cccnc1	?	?	.	13.5µM	?	1.41µM
CC(NC(=O)COC(=O)CNC(=O)c1ccc(-c2ccccc2)cc1)c1ccccc1 (centres undefined)	-	-	.	17µM	-	-
CC1=C(c2ccc(F)cc2)S(=O)(=O)N=C1N1CCC(C(=O)NCCc2cccc(C)c2)CC1	.	.	.	-	.	.
CCOc1ccc(-c2cc(CCCC(=O)NCCc3ccc(OC)c(OC)c3OC)no2)cc1	-	-	-	?	-	-
Cc1noc(C)c1C(=O)N1CCC2(CCN(Cc3ccccc3)CC2)CC1	.	.	-	.	.	.
C[C@H](NC(=O)N1CCc2nc(-c3ccccc3)c3c(c2C1)CO[C@@H](C)C3)c1ccccc1	.	.	-[9.22 µM]	.	.	.
O=C(NC1CCCCC1)c1cc2nc3c(c(C(F)(F)F)n2n1)CCCC3	?	?	35µM	24µM	?	3.5µM
C=C1C(=O)OC2CC1C(OC(C)=O)CC(C)=CCCC(C)=CCC[C@@]2(C)O (some centres undefined)	.	.	-	.	.	.
O=C(C1CCC1)N1CCCc2cc(S(=O)(=O)N3CCN(c4ccccc4)CC3)ccc21	-	-	.	-	-	-
O=C(c1cnn2c(C(F)(F)F)cc(-c3ccc(Br)cc3)nc12)N1CCOCC1	-	-	.	-	?	-
N#Cc1cc([N+](=O)[O-])c2sc(C(N)=O)[n+]([O-])c2c1	-	.	.	.	.	-
O=C(NC1CCCCCC1)c1c(O)c2ccccc2[nH]c1=O	1µM	?	-	2.7µM	?	?
O=C(c1cc(-c2ccncc2)nc2ccc(Br)cc12)N1CCN(Cc2ccc3c(c2)OCO3)CC1	-	-	-	-	?	-
CCOc1ccc(-c2nnc(-c3ccncc3)o2)cc1	1.78µM	-	?	9.53µM	?	1.58µM
CCCCn1c(=O)[nH]c(=O)c2c1nc(Cn1ncc(Cl)c(Cl)c1=O)n2CCC	-	-	.	-	23µM	-
O=C(Nc1ccc(F)cc1F)c1ccc2ncsc2c1	2.5µM	-[9.26 µM]	.	27µM	?	4µM
Cc1ccc(-c2cc3nn(-c4ccccc4)c(N)c3c(=O)o2)cc1	-	-	-	6µM	-	?
O=C(COC(=O)C1CC1)Nc1ccc(N=Nc2ccccc2)cc1	3.5µM	21µM	6.3µM	?	?	0.63µM
COc1cccc(NC(=O)c2ccc3c(O)c(S(=O)(=O)c4ccccc4)c(=O)[nH]c3c2)c1	-	-[9.26 µM]	.	19µM	-	-
Cc1cc(=O)oc2cc(OCCc3ccccc3)ccc12	-	?	.	12µM	?	?
Cn1ccnc1SCC(=O)Nc1ccc2ccccc2c1	1.26µM	1.3µM	6.31µM	5.36µM	?	1.58µM
SMILES	NPC1 promoter act	ELG1 genotox	SMN2 splice enh	FLuc counter	ELG1 repair inh	Rab9 promoter act
COc1cccc(-c2cc(C(=O)N3CCN(c4ccc(F)cc4)CC3)no2)c1	-	-	-	-	-	?
O=C(NCc1ccc(F)cc1)c1c2c(nc3ccccc13)CCN(Cc1ccccc1)C2	-	-	-	-	-	-
O=C1C2C(c3ccccc3)(C(=O)N1c1ccc(Cl)cc1)C2(c1ccccc1)c1ccccc1 (centres undefined)	-	-	-	-	6.51µM	-
CN1C(=O)Cc2cc(S(=O)(=O)N3CCN(c4ccccc4F)CC3)ccc21	-	-	.	-	-	-
COc1ccc(NC(=O)c2sc3nc(C)nc(N4CCN(c5ccccn5)CC4)c3c2C)cc1Cl	-	-	.	-	3.3µM	-
O=C1c2oc3ccccc3c(=O)c2C(c2ccc(O)cc2)N1Cc1ccc2c(c1)OCO2 (centres undefined)	.	.	.	-	.	.
O=C(/C=C/c1ccc(-c2ccc(F)cc2)o1)N1CCCC1	2.82µM	?	.	13.5µM	?	3.16µM
COC(=O)/C=C(\C)N=Nc1c(O)[nH]c2ccccc12	-	-	.	24µM	?	-
O=C1c2ccccc2C(=O)c2c(Nc3ccc(CCO)cc3)ccc(O)c21	?	-	.	?	14.6µM	?
Cc1ccc(C(=O)N2CCN(Cc3ccc4c(c3)OCO4)CC2)o1	-	-	-	-	-	-
COc1ccc(CN(C)c2ncnc3sccc23)c(OC)c1OC	-	-	.	-	9.2µM	-
CCOC(=O)c1c(NC(=O)CSc2cn(CCNC(=O)c3ccc(OC)c(OC)c3)c3ccccc23)sc2c1CCC2	.	.	-	-	.	.
Cc1ccc(-c2nc(NC(=O)c3nn(C)cc3[N+](=O)[O-])sc2C)cc1	-	-	-	-	16µM	-
O=C(CCN1C(=O)c2ccccc2C1=O)Nc1nc2ccccc2s1	-	-	-	19µM	-	-
COc1ccc(Cl)cc1-n1nnc(-c2nc(-c3ccc4c(c3)OCO4)no2)c1C	.	.	.	-	.	.
N#C/C(=C\c1cccc(OCC(=O)O)c1)c1nc2ccccc2[nH]1	-	-	.	17µM	-	-
O=C1ON=C(c2ccccc2)/C1=C\c1ccco1	-	-	.	?	?	-
Cc1cccc(NC(=O)C2CCCN(S(=O)(=O)c3c(C)n[nH]c3C)C2)c1 (centres undefined)	.	.	-	-	.	.
N#Cc1ccc(CN2CC3(CCN(C(=O)c4csnn4)CC3)C2)cc1	.	.	-	.	.	.
Cc1ccc(C(=O)CSc2nsc(C)c2C#N)cc1	3.5µM	?	13µM	11µM	?	3.2µM
CC1(C)Cc2nc3sc4c(=O)n(Cc5ccccc5)cnc4c3cc2CS1	-	-	-	-	?	-
COc1cc2c(cc1OC)C(COc1ccc(F)cc1)N(C(=O)c1cccc(F)c1)CC2 (centres undefined)	.	.	.	-	.	.
O=C(Nc1ccccc1)N1CCN(c2cccc(C(F)(F)F)c2)CC1	-	-	-	-	?	-
O=C(Nc1cccc(Br)c1)c1cc2ccccc2o1	3.16µM	?	.	2.39µM	?	2.82µM
CCOc1ccc(NC(=O)c2cc3cc(C)ccc3n2C)cc1	.	.	.	-	.	.
COc1ccc(S(=O)(=O)c2c(SC)nn(Cc3ccccc3C)c2NC(C)=O)cc1	.	.	.	-	.	.
CCOc1ccc(NC(=O)CN(C)C(=O)Cn2cnc3c2c(=O)n(C)c(=O)n3C)cc1OCC	-	-	.	-	-	-
Cc1ccc(NC(=O)c2cncc(Br)c2)nc1	3.2µM	?	.	?	?	?
COc1ccc(C(=O)CSc2nccn2C)c(OC)c1	3.98µM	?	.	13.5µM	?	3.55µM
CC1CCc2sc(C(=O)NCC(C)(C)N3CCOCC3)cc2C1 (centres undefined)	-	-	.	-	-	-
